Source: PubChem
TEAD-YAP inh – TEAD-YAP interaction inhibition, primary screen, TEAD-YAP interaction inhibitor project, luminescence, HEK-TIYL cells | TEAD-Gal4/YAP UAS-luciferase luminescence | inhibition, % at 9.12 µM | 640,000 tested, 1.4% active; in the data active means inhibition above about 32%;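 further: 0% = median of test compound wells and 100% = reference inhibitor wells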
FBW7 act – FBW7 E3 ligase activators, primary screen, biochemical, AlphaScreen, human | normalized activity (activation), % at 26.1 µM | 650,000 tested, 0.13% active | AID 1259310, 2017 | AlphaScreen FBW7–phospho-cyclin E peptide binding, activator screen | F-box/WD repeat-containing protein 7 (Homo sapiens), Q969H0; in the data active means normalized activity above about 1.9%;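 further: purified mutant Fbw7 with reduced substrate affinity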
Target sequence (Q969H0 whole entry, looked up): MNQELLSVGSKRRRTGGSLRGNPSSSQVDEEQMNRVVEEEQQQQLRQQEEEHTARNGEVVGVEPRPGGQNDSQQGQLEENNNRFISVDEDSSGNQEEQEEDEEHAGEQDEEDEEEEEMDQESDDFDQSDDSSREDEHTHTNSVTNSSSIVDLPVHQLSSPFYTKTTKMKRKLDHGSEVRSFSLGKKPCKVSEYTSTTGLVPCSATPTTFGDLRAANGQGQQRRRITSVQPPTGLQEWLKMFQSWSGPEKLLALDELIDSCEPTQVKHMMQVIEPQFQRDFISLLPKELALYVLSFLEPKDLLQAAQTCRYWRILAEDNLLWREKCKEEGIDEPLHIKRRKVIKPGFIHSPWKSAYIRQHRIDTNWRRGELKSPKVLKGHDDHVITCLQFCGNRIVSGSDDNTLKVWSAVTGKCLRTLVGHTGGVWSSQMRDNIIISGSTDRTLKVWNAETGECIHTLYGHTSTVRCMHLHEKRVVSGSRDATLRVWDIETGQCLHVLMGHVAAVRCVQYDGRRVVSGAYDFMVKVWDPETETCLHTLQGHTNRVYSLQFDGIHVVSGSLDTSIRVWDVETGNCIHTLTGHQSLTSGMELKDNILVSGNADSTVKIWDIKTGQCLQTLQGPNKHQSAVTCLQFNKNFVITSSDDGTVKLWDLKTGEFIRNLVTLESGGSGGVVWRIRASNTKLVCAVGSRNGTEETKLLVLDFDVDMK
MITF inh – MITF inhibitors, primary screen, biochemical, AlphaScreen, human; 650,000 tested, 0.91% active; AlphaScreen MITF homodimerization, bead proximity signal; inhibition, % at 2.6 µM; Microphthalmia-associated transcription factor (Homo sapiens), O75030; in the data active means inhibition above about 50%;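 further: 0% = vehicle wells with protein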
GPR151 ag – activators of human GPR151, primary screen, cell-based, PathHunter beta-arrestin, luminescence; AID 1508602, 2020; activation, % at 11.2 µM; 650,000 tested, 1% active; PathHunter beta-arrestin GPR151 cells; in the data active means activation above about 4.9%;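 further: 0% = median of compound wells and 100% = cells with positive control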
Numbers without * were called inactive. An excerpt weighted towards active compounds, which were near 3.4% of everything screened.

SMILES | TEAD-YAP inh | FBW7 act | MITF inh | GPR151 ag
COC(=O)c1sc(-c2ccccc2)cc1NC(=O)c1ccc(S(=O)(=O)N2CCCCCC2)cc1 | 5.7 | 0.0 | -4.5 | -1.3
COc1ccc(S(=O)(=O)N2CCC(c3ccccc3)C2)c(C)c1 (stereo not drawn) | 5.0 | 0.3 | 1.1 | 3.2
CN1CC=C(/C=C/C2=Cc3ccccc3OC2)CC1 | 74.7* | -0.1 | -4.0 | -7.6
CC(=O)Nc1ccc(NC2=C/C(=N/S(=O)(=O)c3ccccc3)c3ccccc3C2=O)cc1 | 99.0* | -0.5 | 33.3 | 0.3
CC(=O)Oc1ccc(-c2cnc3ccccc3n2)cc1 | 40.2* | 0.1 | 5.8 | -7.9
COc1cccc(-c2cnc3ccc(NC4CCC(O)CC4)nn23)c1 (stereo not drawn) | 64.0* | -0.7 | -8.3 | 0.0
COCCn1cnc2sc3c(c2c1=O)CCC(N1CCN(c2ccccc2)CC1)C3 (stereo not drawn) | -1.0 | 0.3 | -0.4 | 4.5
O=C(c1cc2c(ccc3ccccc32)oc1=O)N1CCCC1 | -3.0 | 3.2* | 2.0 | -0.3
O=C(Nc1cc(C(F)(F)F)ccc1N1CCCC1)c1ccc(Cl)cc1 | 4.3 | -0.1 | -6.2 | 2.0
COc1cccc(CC(=O)NCCCNc2nc3cc4c(cc3cc2C#N)OCO4)c1 | 60.5* | 0.7 | 2.3 | -2.3
O=C(CSc1cc(N2CCOCC2)ncn1)c1cccs1 | 73.2* | 0.2 | 0.7 | -6.6
Cc1c(NC(=O)c2ccc(-c3cccc(Cl)c3)o2)cccc1-c1nc2ncccc2o1 | 2.0 | 0.0 | -1.8 | -0.5
COc1ccc(-c2cc3ccccc3oc2=O)cc1N | 33.4* | 0.0 | 3.9 | -1.4
O=C(N/N=C/c1cc(Cl)cc(Br)c1O)c1ccccc1O | 56.7* | -0.2 | 26.9 | 0.7
O=C(CN1C(=O)C2C3C=CC(C4CC34)C2C1=O)N1CCC(c2ccncc2)CC1 (stereo not drawn) | 50.2* | 0.7 | 9.8 | 1.9
COc1cccc(CN(CCCN(C)C)C(=O)Nc2ccc(-c3cn[nH]c3)cc2)c1 | 1.5 | 0.1 | 62.0* | -0.6
O=C(Cc1ccccc1)Nc1cc(C(=O)O)cc(C(=O)O)c1 | 3.3 | 0.0 | -16.7 | -0.5
CS/C(=C\[N+](=O)[O-])Nc1ccc(C(C)C)cc1 | 53.5* | 0.1 | -15.9 | -0.5
CCc1ccc(-c2cn3cc(C)ccc3n2)cc1 | -1.0 | 0.0 | -103.9 | -2.1
COc1ccc(OC)c(/C=c2\sc3nc(-c4ccccc4)nn3c2=O)c1 | 2.3 | 0.1 | 3.6 | 1.7
CCC(=O)NC1=C(Nc2ccc(N)cc2)C(=O)c2ccccc2C1=O | -48.1 | -0.1 | 9.5 | -2.3
c1ccc(-n2cnc3c(NC4CC4)nc(Nc4ccncc4)nc32)cc1 | 37.6* | 0.2 | 10.1 | 2.1
O=C(Cn1cnc2ccccc2c1=O)OCc1cc(=O)oc2ccc3ccccc3c12 | 0.6 | -0.1 | 6.6 | 0.3
CCc1nc2nc(C)cc(NCCc3cccc(C)c3)n2n1 | -3.0 | -0.2 | -13.7 | 0.3
COc1ccc(/C=C2\SC(=O)NC2=Nc2ccccc2)cc1 | -30.8 | 0.0 | 20.1 | 1.4
SMILES | TEAD-YAP inh | FBW7 act | MITF inh | GPR151 ag
COc1cc(NC(=O)c2cc(-c3cccs3)on2)cc(OC)c1OC | 36.0* | -0.1 | -4.8 | -0.4
CCc1cc(-c2oncc2-c2ccc(Br)cc2)c(O)cc1OC | 54.5* | -0.1 | -3.1 | 0.2
CCOc1ccc(C2=NN3C(C2)c2cccc(OC)c2OC3c2ccc(F)c(F)c2)cc1 (stereo not drawn) | 14.0 | 0.5 | 6.3 | -1.7
O=C(N1CCN(c2ccccc2)CC1)C12CC3CC(CC(O)(C3)C1)C2 | -7.1 | 0.1 | 5.2 | -1.7
Oc1c(C(c2cccs2)N2CCN(c3ccccc3)CC2)ccc2cccnc12 (stereo not drawn) | 87.2* | -0.3 | 18.4 | -0.1
O=[N+]([O-])c1cccc(S(=O)(=O)NCc2ccco2)c1 | 12.6 | 0.0 | 10.9 | 2.8
O=C1CC(c2ccc3c(c2)OCCCCO3)Oc2ccccc21 (stereo not drawn) | 58.9* | -0.1 | 0.1 | -0.1
O=C1c2ccccc2NC2(CCCCC2)N1c1ccc(O)cc1 | 57.7* | 0.1 | -13.3 | -1.5
O=C(C(=O)N1CCN(C(=O)c2ccco2)CC1)c1c(-c2ccccc2)cc2ccccn12 | 42.3* | 0.0 | 2.7 | 0.0
CN(c1ccccc1C(=O)O)S(=O)(=O)c1ccc(F)cc1 | -6.6 | -0.2 | 0.8 | 4.6
CCOCCCNc1c(-c2ccccc2)nc2ccc(Br)cn12 | -39.3 | 0.1 | -2.6 | 1.4
COc1ccc(C(=O)Cn2c(-c3nnc(C(C)C)o3)cc3ccccc32)cc1 | -10.8 | 0.0 | 25.6 | 0.6
COc1ccc2c(c1)CC(c1nc3ncc(-c4ccnc(N)n4)cc3[nH]1)CO2 (stereo not drawn) | 21.5 | 0.1 | 17.9 | -1.3
COC1(C)N(c2ccc(C)cc2)CC(=Nc2ccc(C)cc2)N1c1ccc(C)cc1 (stereo not drawn) | 38.0* | 0.2 | 9.2 | 0.9
O=C(NCCOC12CC3CC(CC(C3)C1)C2)c1cc([N+](=O)[O-])ccc1Cl | 33.0* | 0.0 | 6.7 | -0.7
Oc1c(C(c2cccs2)N2CCOCC2)ccc2cccnc12 (stereo not drawn) | 76.7* | -1.3 | 60.7* | 1.9
N#CC1=C(N)Oc2c(ccc3ccccc23)C1c1cccc([N+](=O)[O-])c1 (stereo not drawn) | 66.0* | -0.3 | -6.2 | -1.4
C/C(Cc1nc2ccccc2[nH]1)=N/Nc1ccc([N+](=O)[O-])cc1 | 6.2 | -0.1 | -12.6 | 1.6
COc1cccc(CN2CCN(S(C)(=O)=O)CC2)c1 | 11.8 | 0.1 | -3.9 | 0.7
CS(=O)(=O)Nc1ccc(C(=O)Nc2ccccc2C(=O)NCCc2ccccc2)cc1 | -23.7 | -0.1 | 0.5 | -0.5
Cc1nn2c(NCCCN(C)C)c3c(nc2c1-c1cccs1)CCC3 | -3.3 | -0.2 | 2.2 | -1.4
CCc1ccc(-c2cn3ccc(C)cc3n2)cc1 | 96.4* | 0.7 | 4.7 | -6.4
O=C1NC(=O)N(c2ccc([N+](=O)[O-])cc2)C(=O)/C1=C/c1ccco1 | -2.3 | -0.1 | 78.2* | 0.1
Cc1ccccc1-c1nc2c(=O)n(C)c(=O)nc-2n(C)n1 | 90.6* | -0.3 | 3.4 | -2.4
O=C(NCc1ccccc1)c1ccc2nc(Nc3ccc(-n4ccnc4)cc3)sc2c1 | 35.6* | -0.1 | 9.1 | 2.9
COc1ccc(C(NC(C)=O)c2cc(Cl)c3cccnc3c2O)cc1OC (stereo not drawn) | 4.3 | -0.4 | 21.5 | 0.0
CCOC(=O)C1=C(C)NC(=S)NC1c1ccccc1OCC(=O)Nc1ccc(C)cc1 (stereo not drawn) | 36.2* | 0.0 | 2.1 | 1.0
Cc1ccccc1C(=O)NC(C)c1nnc2n1CCN(Cc1ccccc1Cl)CC2 (stereo not drawn) | -0.5 | -0.1 | -11.0 | -1.9
O=c1c(=NNc2nn[nH]n2)c(=O)c2ccccc12 | 97.7* | -1.2 | 5.2 | -0.2
O=C(CN1CCCCCC1)Nc1cccc2ccccc12 | 3.9 | 0.0 | 49.9 | 0.3
